Results taken from PubChem BioAssay.
Calls of active or inactive are those of the source. The rule behind the calls is not given here.

Assay: inhibition of 3D7 malaria parasite growth – strain 3D7 (AID 2306);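 note: 0% = DMSO wells and 100% = chloroquine plus artemisinin control wells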
Settings: P. falciparum 3D7 erythrocytic growth, LDH absorbance, 72 h; at 2 µM; stronger effect = higher value

Structure (SMILES)	growth inhibition
O=C(Nc1cccc(CN2CCN(C(=O)c3cccc(F)c3)CC2)c1)c1ccco1	88% (active)
Cc1cc(-c2ccc3c(c2)CCN(CCC2CCC(NC(=O)/C=C/c4cccc(F)c4)CC2)CC3)on1 (stereo not given)	95% (active)
CN(C)c1ccc(CN2CCC(NC(=O)c3ccc(-c4ccccc4Cl)s3)CC2)cc1	82% (active)
CC(C)c1ccc(NC(=O)c2ccc(C(=O)NC3CCN(Cc4ccsc4)C3)cc2)cc1 (stereo not given)	82% (active)
COc1ccc2nccc(N3CCC(NCCNCc4ccc5c(n4)NC(=O)CO5)C3)c2n1 (stereo not given)	100% (active)
FC(F)(F)c1ccc2nc(-c3ccc(-c4cccc(CNCc5cnn(-c6ccccc6)n5)c4)cc3)[nH]c2c1	99% (active)
Brc1cc(Br)c2c(c1)C(NCCCNc1nc3ncccc3[nH]1)CCN2 (stereo not given)	99% (active)
O=C(COc1ccccc1)Nn1cnc2ccccc21	91% (active)
CC1CC(C)CN(CCCNc2ccc(C(=O)Nc3ccc(C(F)(F)F)cc3)cc2[N+](=O)[O-])C1 (stereo not given)	101% (active)
O=C(NCCN1CCCC1)c1ccc(-c2ccc(-c3nc4ccccc4[nH]3)s2)cc1	92% (active)
COc1ccc(Cc2c(N)nc3nc(N)nc(N)c3c2C)cc1	94% (active)
CN(C)CCN(C)Cc1ccc(-c2cccc(NC(=O)c3ccc(Cl)cc3)c2)cc1	97% (active)
CCC1CN2CCc3cc(OC)c(OC)cc3C2CC1CC1NCCc2cc(OC)c(OC)cc21 (stereo not given)	103% (active)
COc1cc2c(cc1CCNCCCCNCCc1cc3c(cc1OC)CCCC3)CCCC2	101% (active)
O=C(c1ccc(Cl)c(Cl)c1)N1CCc2c([nH]c3ccccc23)C1CN1CCCC1 (stereo not given)	94% (active)
